# Screening results: PubChem, National Center for Advancing Translational Sciences (NCATS)
# HttQ103 aggreg: mutant huntingtin aggregation inhibition; PC12 HttQ103-GFP aggregates, Acumen cytometry, 40 h; Potency, µM (top dose mostly 46.1 µM), without a hit: at the highest dose activity change, negative = inhibition, usual class: inhibitors; actives 1.1% (n = 220,000); AID 1688; also: % is scaled to controls: 0 for no effect and ±100 for the full control effect; nearly all actives have a fitted effect of over 60% in size
#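 Read-out: GFP aggregate count by laser scanning cytometer (488 nm excitation, 500-530 nm emission, 1–25 µm objects >6 SD above background). Cells: PC12, inducible HTTex1-Q103-GFP, 100 nM tebufenozide; compounds titrated.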
# Epigenetic reg: epigenetic control regulation, reporter derepression. murine LDR cells, GFP reporter derepression, 30 h. Potency, µM (highest dose often 53.9 µM), without a hit: top-dose GFP activation, most hits filed as activators. actives 0.2% (n = 280,000); also: % of control where 0% means no effect; nearly all actives have a fitted effect of over 60% in size
#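 Reporter derepression read as number of fluorescent GFP-positive objects, 20-120 um in size, counted by laser-scanning cytometer. Mouse LDR line with an epigenetically silenced CMV-GFP locus; compound incubation 30 h, 37 C.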
# HTT ATP protect: Huntington cell model cytoprotection by ATP luminescence; PC12 HTT-Q103 induced, cytoprotection, ATP luminescence, 40 h; Potency, µM (series often up to 56.4 µM), for the others: cytoprotection (ATP increase), actives largely listed as activators; actives 0.14% (n = 230,000); also: % of control where 0% means no effect; nearly all actives have a fitted effect of over 45% in size
#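 Cells were plated at 1500 per well in phenol red-free DMEM with 5% equine and 5% calf serum. Tebufenozide (100 nM final) and compounds were added, then ATPlite reagent, and luminescence was read.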
# Apoferritin bind: binds horse apoferritin like a general anesthetic; Potency, µM (top dose mostly 77.5 µM), without a hit: at the highest dose activity change, negative = displacement, hits mostly inhibitors; P02791; apoferritin/1-aminoanthracene competitive binding, fluorescence; actives 0.074% (n = 350,000); also: % is scaled to controls: 0 for no effect and ±100 for the full control effect; nearly all actives have a fitted effect of over 20% in size
# Target sequence (P02791 2-175 limits assumed): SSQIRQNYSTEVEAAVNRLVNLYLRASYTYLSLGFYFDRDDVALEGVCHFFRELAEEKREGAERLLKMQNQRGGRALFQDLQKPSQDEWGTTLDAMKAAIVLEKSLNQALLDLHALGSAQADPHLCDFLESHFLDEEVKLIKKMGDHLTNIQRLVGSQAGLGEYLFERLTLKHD
#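 In PBS, apoferritin at 10 uM is loaded with 1-AMA from a 50% saturated solution. After 10 min of compound exposure at ambient temperature, reduced 535 nm fluorescence indicates probe displacement.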
# PTAP TSG101 blk: blocks PTAP/TSG101 interaction to inhibit HIV-1 budding; Fluorescence polarization, FITC-PTAP peptide / Tsg101 binding; 340,000 tested, under 10 active; Potency, µM (doses to about 115 µM), for the others: at the top dose activity change, negative = inhibition, most hits filed as inhibitors; active = well fitted inhibition curve with a large enough effect in the main read-out, with a control signal flat, not every such curve was filed as active; inconclusive = small, poorly fitted or top-dose-only effect, or effect the other way, or a change in a side signal; inactive = no such curve, though single readings can be large or run the other way; also: % of control where 0% means no effect
# Target sequence (Q99816 whole entry, looked up): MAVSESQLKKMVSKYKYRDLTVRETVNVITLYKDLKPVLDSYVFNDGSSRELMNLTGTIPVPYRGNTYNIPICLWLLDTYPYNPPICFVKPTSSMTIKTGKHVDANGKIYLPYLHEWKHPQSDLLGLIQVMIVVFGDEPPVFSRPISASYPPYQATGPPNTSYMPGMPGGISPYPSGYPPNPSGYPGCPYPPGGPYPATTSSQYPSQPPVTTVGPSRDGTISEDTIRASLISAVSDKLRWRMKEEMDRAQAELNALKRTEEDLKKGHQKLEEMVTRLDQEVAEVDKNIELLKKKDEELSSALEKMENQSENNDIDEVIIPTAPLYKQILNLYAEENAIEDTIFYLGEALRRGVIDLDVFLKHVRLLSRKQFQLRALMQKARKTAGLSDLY
#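 Tsg101 binding domain (10 uM final) was mixed with compound and a FITC-labeled PTAP peptide (50 nM final) in HEPES pH 7.5 buffer with NaCl, Tween 20, EDTA and TCEP; fluorescence polarization was read after 20 min at r.t.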
# PINK1 modulator: changes PINK1 expression. PINK1 immunofluorescence, high-content cytometry, 24 h. Potency, µM (series often up to 76.6 µM), for the others: at the top dose activation (PINK1 increase), actives largely listed as activators. actives 0.2% (n = 410,000). AID 624263; active = well fitted activation curve with a large enough effect; inconclusive = small, poorly fitted or top-dose-only effect; cell line not stated here; also: % of control where 0% means no effect; nearly all actives have a fitted effect of over 65% in size
#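 Cells are seeded, rested 12 hours, then given compound at five concentrations or DMSO for 24 hours. After fixation, blocking and antibody staining, PINK1 amount and mitochondrial localization are scored; CCCP serves as control.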
# * = called active by the depositor; ? = inconclusive; . = no result shown; ! = not active in a repeat; [ ] = remark or other dose. Shown is part of a subset that was picked to be rich in hits. Unless noted, calls follow the shape of the dose curve; as a rule, active = well fitted curve in the direction sought with a large enough effect; inconclusive = small, poorly fitted or top-dose-only effect, or another doubt; inactive = no such curve, though single readings can be large; an effect the other way counts as inactive or inconclusive. Potency is read from the fitted curve at half-maximal effect.
SMILES,HttQ103 aggreg,Epigenetic reg,HTT ATP protect,Apoferritin bind,PTAP TSG101 blk,PINK1 modulator
CS(=O)(=O)N(CCC#N)Cc1ccc(/C=C2\C(=O)Nc3ccccc32)o1,11µM*,1%,-39%,-17%,-3%,-1%
COc1ccccc1NC(=O)C(C)OC(=O)C1CC(=O)N(c2ccc3c(c2)OCCO3)C1 (centres undefined),.,.,.,-8%,28µM*,0%
Clc1ccc2c(c1)C(N1CCNCC1)=Nc1ccccc1O2,4%,-1%,0.35µM*!,-3%,3%,0%
Cc1ccc(C(NC(=O)C(C)C)c2cc([N+](=O)[O-])c3cccnc3c2O)cc1 (centres undefined),20µM*,0%,-33%[10 µM],5%,5%,0%
c1ccc(-n2cnc3ccccc32)cc1,?,0%,-22%,-9%,-6%,0%
CN1CC=C2C(C#N)=C(N)C(C#N)(C#N)C(CCc3ccccc3)C2C1 (centres undefined),-19%,1%,-3%[10 µM],29%,?,?
C/C(=C\c1ccco1)C1C(C#N)=C(N)Oc2n[nH]c(-c3ccccc3)c21 (centres undefined),7%,-1%,1%,?,-4%,8%
CCN1CC=C2C(C1)C(c1ccc(Cl)s1)C(C#N)=C(N)C2(C#N)C#N (centres undefined),0%,-4%,-11%,-4%,-16%,6.3µM*
Cc1ccc(C)c(N2C(=O)N(C)c3ccccc3S2(=O)=O)c1,.,-1%,.,-6%,.,3%
Cc1ccc(O)c(C(=O)CC(=O)c2ccc(Cl)cc2)c1,.,.,.,-20%,-3%,9%
COc1ccc(COc2ccccc2C(N)=O)cc1F,16µM*,-1%,.,-9%,1%,3%
CCc1cccc(NC(=O)c2cc3c(=O)n(Cc4ccc(OC)cc4)ccc3nc2C)c1,.,1%,.,?,.,3%
O=C(NCc1ccccn1)c1cnn(-c2nccc(-c3ccccc3F)n2)c1C1CC1,.,.,.,.,.,-1%
Cc1cc(NCc2ccccn2)n2nc(C)c(-c3ccccc3)c2n1,-11%[9.22 µM],?,-46%[10 µM],-15%,-8%,6%
CN1CC=C2C(C#N)=C(N)C(C#N)(C#N)[C@H](c3cccc(Cl)c3)C2C1 (some centres undefined),11%,1%,5%,134%,-14%,11µM*
CCCn1c(=O)c(C(=O)N/N=C/c2ccc(F)cc2)c(O)c2ccccc21,25%[9.22 µM],2%,16%[10 µM],1%,-2%,0%
CC(NC(=O)C1CCOCC1)c1nnc2n1CCN(Cc1ccc3cccnc3c1)CC2 (centres undefined),.,.,.,.,.,2%
CCOc1ccccc1CN1CCCC(c2nc(C)ncc2-c2ccc(F)cc2)C1 (centres undefined),.,.,.,.,.,0%
CCC1(C2CCN(Cc3ccc(OC)cc3)CC2)NC(=O)N(CC2COc3ccccc3O2)C1=O (centres undefined),.,.,.,.,.,0%
CC(=O)Nc1ccc(/C=C/c2nc3ccccc3s2)cc1,.,.,.,.,.,1%
Cc1ccc(-c2nc(NC(=O)c3nn(C)cc3[N+](=O)[O-])sc2C)cc1,18%[9.22 µM],-3%,-99%,?,-5%,-3%
Oc1cccc2c(NC(=S)Nc3ccc(OC(F)F)cc3)cccc12,13µM*,14%,-21%[10 µM],-6%,-4%,0%
O=C(CCCc1cccs1)Nc1nc2c(s1)CCCC2,0.028µM*,-6%,.,?,-5%,1%
C/C(=C1/C=Nc2ccccc21)c1ccc(N(C)C)cc1,.,.,.,.,.,1%
COc1ccc(-n2cnc3ccccc32)cc1,14µM*,0%,-11%,-17%,-5%,-6%[38.3 µM]
SMILES,HttQ103 aggreg,Epigenetic reg,HTT ATP protect,Apoferritin bind,PTAP TSG101 blk,PINK1 modulator
O=C(CN1C(=O)S/C(=C/c2cccn2-c2ccc(O)cc2)C1=O)N1CCCC1,.,.,.,?,-1%,6%
COc1ccc(OC)c(Nc2cc(-c3ccccc3)nc(N)n2)c1,1.3µM*,4%,-113%[10 µM],6%,-1%,6%
O=C(c1ccccc1)N1CCCCC(S(=O)(=O)c2ccc3ccccc3c2)C1=O (centres undefined),-1%,0%,-3%,?,-3%,5µM*
O=C(Nc1ccc(Cl)cc1)c1cc(S(=O)(=O)N2CCOCC2)cs1,10µM*,-1%,-48%,-15%,-2%,-6%[38.3 µM]
CCOc1ccc(Nc2oc(/C=C/c3cc(OC)c(OC)c(OC)c3)nc2C#N)cc1,.,?,.,49%,.,6%
COc1cccc(-c2nc(CS(=O)CC(=O)NCc3ccccc3Cl)c(C)o2)c1 (centres undefined),23%,0%,-14%,28µM*,0%,3%
Cc1nn(C)c2ncc(C(=O)c3ccccc3O)cc12,.,.,.,-6%,0%,1%
NC(=S)NCCC[C@@H](N)C(=O)O,.,.,7%[1.9 µM],.,.,.
CCN1/C(=C/c2ccc3cc(C)ccc3[n+]2CC)Sc2cc(C)c(C)cc21,.,25µM*,-64%[10 µM],-12%,3%,?
Cc1cc(-c2ccc(N=Nc3c(S(=O)(=O)O)cc4cc(S(=O)(=O)O)cc(N)c4c3O)c(C)c2)ccc1N=Nc1c(S(=O)(=O)O)cc2cc(S(=O)(=O)O)cc(N)c2c1O,0.02µM*,.,-23%,.,.,.
O=C1CCCCN1CCC(=O)N1CCOc2ccc(C(O)C3CCCCC3)cc2C1 (centres undefined),.,.,.,.,.,1%
O=C1S/C(=C\c2ccc(N3CCOCC3)o2)C(=O)N1Cc1ccc(F)cc1,7%,3.5µM*,-31%,-13%,?,?
O=C(c1ccccc1C(F)(F)F)N1CCOc2c(cc(-c3nc4ccccc4s3)cc2OC2CCOC2)C1 (centres undefined),.,.,.,.,.,-1%
COc1ccc2[nH]c3c(N4CC(C)OC(C)C4)ncnc3c2c1 (centres undefined),1%,-4%,-12%,-12%,-7%,3%
CN(CC(=O)Nc1ccccc1Cl)C1CCCCC1,.,.,.,?,0%,6%
O=C(COC(=O)c1c2c(nc3ccccc13)CCN(Cc1ccccc1)C2)Nc1c(F)cccc1F,4%,-5%,-5%[10 µM],-11%,3%,-4%
CCCC[n+]1ccn(-c2nc3ccccc3nc2[N-]S(=O)(=O)c2cccs2)c1,-23%[9.22 µM],10µM*,-35%[10 µM],24%,2%,5%
Cc1cc(C)c2nc(SC(C)C#N)cc(C)c2c1 (centres undefined),-16%,1%,0.63µM*,-7%,0%,4%
COc1cc(C(N)=O)ccc1OCc1ccccc1,4%,-1%,-29%,?,-5%,0%
Cc1ccc2[nH]c3c(N4CCCCCC4)ncnc3c2c1,8.9µM*,0%,9%[1.9 µM],-3%,.,.
N#C/C(=C(/O)c1ccc2c(c1)OCO2)c1nc2cc(C(F)(F)F)ccc2s1,.,.,.,-16%,-1%,14µM*
